Shiga inhibitor: Shiga toxin inhibition. Vero cells, Shiga toxin protein synthesis inhibition reporter. inhibition, % at 38.7 µM. 9.2% of 290,000 active; in the data active = inhibition mostly above about 28%, no sharp cut-off; inactive = mostly below about 43%
FBPA Giardia inh: blocks Giardia fructose-bisphosphate aldolase activity | AID 2451 | Potency, µM (highest dose often 59.6 µM), most hits filed as inhibitors | purified Giardia FBPA | 0.71% of 290,000 active; note: nearly all actives have a fitted effect of over 55% in size
Target sequence (A8B2U2 whole entry, looked up): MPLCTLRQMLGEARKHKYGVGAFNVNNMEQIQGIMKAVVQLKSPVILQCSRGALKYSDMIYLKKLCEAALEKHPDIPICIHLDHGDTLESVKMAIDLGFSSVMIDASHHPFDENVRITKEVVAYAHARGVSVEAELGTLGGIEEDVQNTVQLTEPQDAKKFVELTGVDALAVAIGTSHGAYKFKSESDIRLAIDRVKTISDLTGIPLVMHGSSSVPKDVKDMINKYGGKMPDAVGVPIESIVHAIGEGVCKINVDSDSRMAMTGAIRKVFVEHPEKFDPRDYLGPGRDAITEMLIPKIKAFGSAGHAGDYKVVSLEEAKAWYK
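Giardia FBPA (40 nM reagent) was preincubated 10 min at RT with compound (up to 57.5 uM final), then substrate plus GAPDH/TPI/NAD/arsenate coupling system with diaphorase/resazurin was added; resorufin fluorescence (525/598 nm) was read after 20 min.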
CHX counter: counter-screen for Shiga toxin inhibitors: cycloheximide protein synthesis inhibition; cell reporter, cycloheximide protein synthesis inhibition counterscreen; max response, %; 12% of 300,000 active; in the data active = max response mostly above about 13%, no sharp cut-off; inactive = mostly below about 14%; note: read at 38.3 µM for the half of the compounds with a filed dose
RE007 growth inh: less growth of the S. pombe RE007 Vpr strain; S. pombe RE007 Vpr strain, BacTiter-Glo ATP luminescence, 24 h; Potency, µM (doses to about 92.2 µM), hits mostly inhibitors; 0.21% of 360,000 active; AID 651644; active = well fitted falling curve with a large enough effect; inconclusive = small, poorly fitted or top-dose-only effect; inactive = no such curve, though single readings can be large or run the other way; note: nearly all actives have a fitted effect of over 50% in size
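Fission yeast RE007 carrying one integrated HIV-1 vpr copy, seeded at OD 0.01 in PMG+AL medium with 23 nL pinned compound. Grown 24 h at 30 degrees; viability read by BacTiter-Glo luminescence after 5 min.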
LmPK inh: LmPK (Leishmania mexicana) enzyme inhibition; purified LmPK, Kinase-Glo ATP luminescence, 1 h; Potency, µM (highest dose often 57.5 µM), usual class: inhibitors; 0.37% of 290,000 active; AID 1721
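Pyruvate kinase activity monitored as ATP production (luciferase luminescence). Conditions: 0.1 nM enzyme, 0.5 mM PEP, 0.1 mM ADP, 1 h, RT; normalized against uninhibited and no-enzyme wells.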
Tb PYK inh: inhibitors of Trypanosoma brucei pyruvate kinase. TbPYK enzyme, Kinase-Glo Plus ATP luminescence, 45 min. 0.12% of 410,000 active. Potency, µM (series often up to 76.8 µM), hits mostly inhibitors; note: nearly all actives have a fitted effect of over 50% in size
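T. brucei PYK with substrate was exposed to pin-transferred compounds across a concentration series, then started with 130 uM ADP (final). After 45 min at room temperature, Kinase-Glo Plus luminescence was read, normalized and curve-fitted.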
Of the large screens only hits and unclear results are named; the others gave an inactive call. The entries come from a sample that favours hits as a whole. Unless noted, calls come from the whole dose curve; as a rule, active = well fitted curve in the direction sought with a large enough effect; inconclusive = small, poorly fitted or top-dose-only effect, or another doubt; inactive = no such curve, though single readings can be large; an effect the other way counts as inactive or inconclusive.

CCN(C(=O)CCS(=O)(=O)c1cc2[nH]c(=O)c(=O)[nH]c2cc1C)c1ccccc1	none (no result: Shiga inhibitor, FBPA Giardia inh, CHX counter, RE007 growth inh, LmPK inh)
CCCCN(CCCC)c1ncnc2c1cnn2-c1cccc(C)c1	none (no result: Shiga inhibitor, FBPA Giardia inh, CHX counter, RE007 growth inh, LmPK inh)
COc1ccc(C(=O)N2CCCC(c3nc(-c4ccc(C)o4)no3)C2)cc1OC (stereo not given)	none
Fc1ccc(-c2nc3c(Cl)cc(C(F)(F)F)cn3c2Cl)cc1	Shiga inhibitor active, CHX counter 32
COc1ccc(-n2c(-c3ccc(C)cc3)n[nH]c2=S)cc1	LmPK inh inconclusive, Tb PYK inh inconclusive
Cc1cc(C)n(Cc2nc3ccccc3n2C)n1	none
Cn1ccc(C(=O)N/N=C/c2ccccc2[N+](=O)[O-])n1	Shiga inhibitor 100, CHX counter 40
FC(F)(F)c1ccc(-c2noc(-c3ccccc3)c2I)cc1	Shiga inhibitor active, CHX counter 45.9 (no result: RE007 growth inh, LmPK inh, Tb PYK inh)
Cn1ncc(Br)c1C(=O)NC1CCCCCCC1	none
CC1(C)CC(=O)C2=C(C1)OC(N)=C(C#N)C2c1cn(-c2ccccc2)nc1-c1ccc(F)cc1 (stereo not given)	none
COc1cc(NC(=O)c2ccc3c(c2)OCCO3)ccc1NC(=O)c1cccs1	CHX counter 21.8
Cc1ccc2c(c1)sc1nc(=O)n(-c3cccc(Cl)c3)c(=O)n12	CHX counter 19
Cc1ccc(CNC(=O)c2cnc3c(-c4ccccc4)c(C)nn3c2C)o1	none (no result: Shiga inhibitor, FBPA Giardia inh, CHX counter, RE007 growth inh, LmPK inh)
O=C(Nc1cccc(F)c1)N1CCCCCC1	none
COc1cc(N=Nc2ccc3ccccc3c2)ccc1O	CHX counter 46.8, RE007 growth inh inconclusive (no result: Shiga inhibitor)
Cc1ccc(C(=O)Nc2ccc(NC(=O)c3ccccc3Cl)c(C)c2)cc1	none (no result: Shiga inhibitor, FBPA Giardia inh, CHX counter, LmPK inh)
O=c1nc2sc3ccccc3n2c(=O)n1-c1ccc(Cl)cc1	CHX counter 29
COc1cccc(NC(=O)CN2C(=O)c3cccc4cccc2c34)c1	none (no result: Shiga inhibitor, FBPA Giardia inh, CHX counter, RE007 growth inh, LmPK inh)
c1ccc(CSc2nnc(-c3ccncc3)o2)cc1	Shiga inhibitor 84.9, CHX counter 34.9
CCOc1ccc(N(Cc2ccc(OC)c(OC)c2)C(=O)c2ccco2)cc1	none
CN(C)/N=C/C=C1\CCC/C(=C\c2ccc(F)c(F)c2)C1=O	Shiga inhibitor active, CHX counter 87
Cc1ccc(OCC(=O)N2CCc3ccccc3C2)c(C)c1	CHX counter 11
c1ccc2nc(-c3ccc(N4CCOCC4)cc3)ccc2c1	Shiga inhibitor 67, CHX counter 33, LmPK inh inconclusive
c1ccc(-c2cn3c4c(sc3n2)CCCC4)cc1	CHX counter 11.5, RE007 growth inh 25.1µM, LmPK inh 14.1µM
COc1ccc(NC(=O)c2c(N)no[n+]2[O-])cc1	CHX counter 16
Cn1ccc(C(=O)N/N=C/c2cccnc2)n1	Shiga inhibitor 45, CHX counter 18
CCc1ccc(NC(=O)C2CCN(c3nn4c(=O)cc(C)nc4s3)CC2)cc1	none (no result: Shiga inhibitor, FBPA Giardia inh, CHX counter, RE007 growth inh, LmPK inh)
N#CCCCS(=O)(=O)c1nnnn1-c1ccc(Br)cc1	none (no result: Shiga inhibitor, CHX counter, RE007 growth inh, LmPK inh, Tb PYK inh)
Cc1ccc(Nc2nc(N)nc(CSc3nccn3C)n2)c(C)c1	Shiga inhibitor 42, CHX counter 18
C=CCNC(=O)COc1ccc(Br)cc1Cl	CHX counter 33.5
O=C(N/N=C/c1ccc2ncccc2c1)c1ccco1	LmPK inh 14.1µM
COc1cccc(NC(=O)CSc2nc(N)cc(N)n2)c1	none
CCc1ccc(/C=C2\Oc3cc(OS(C)(=O)=O)ccc3C2=O)cc1	CHX counter 14.1
COc1ccc(N2CCN(Cc3nc(-c4ccc(C)cc4)no3)CC2)cc1	none (no result: Shiga inhibitor, FBPA Giardia inh, CHX counter, RE007 growth inh, LmPK inh)
Cc1cnc(CNc2cc(-c3ccc4c(c3)OCO4)ncn2)cn1	none (no result: Shiga inhibitor, CHX counter, RE007 growth inh, LmPK inh, Tb PYK inh)
CC(C)[C@H](NC(=O)c1ccco1)C(=O)OCC(=O)N1CCc2ccccc21	Shiga inhibitor 73, CHX counter 14
CCC1=NN(C(=O)c2ccccc2O)C(O)(c2ccccc2)C1 (stereo not given)	Shiga inhibitor 77.3, CHX counter 31.0
COc1ccc(-n2nnnc2SCC(=O)Nc2ccc3c(c2)OCCO3)c(OC)c1	Shiga inhibitor 74, CHX counter 46

Compound activity: PubChem BioAssay, National Center for Advancing Translational Sciences (NCATS)
